Screening data (PubChem BioAssay)
Jurkat NFkB inh = inhibitors of the PMA/ionomycin-induced NF-kB reporter in Jurkat cells; 0.53% of 330,000 active; PMA/ionomycin-induced NF-kB luciferase reporter, luminescence; inhibition, % at 4 µM; in the data active = inhibition above about 50%
Gli-Sufu block = antagonists of Gli-Sufu signaling | Sufu-KO-LIGHT fibroblasts, Gli luciferase reporter luminescence | inhibition, % at 5 µM | 0.74% of 340,000 active;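 active = inhibition above about 55%, limit read from the data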;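 also: 0% = DMSO-treated cells and 100% = wells with medium but no cells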
Shn3 3UTR inh = inhibitors of Schnurri-3 3'UTR reporter in osteoblasts. Clone20 osteoblast Shn3 3'UTR firefly luciferase, 24 h. inhibition, % at 12.5 µM. 0.52% of 360,000 active. AID 588674;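 active = mean inhibition of at least 75% with every replicate also reaching 75%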;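 also: 0% = median of neutral control wells and 100% = pilot-screen positive control compound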
697 NFkB inh = inhibitors of the PMA/ionomycin-induced NF-kB reporter in 697 B cells; 697 B-cell NF-kB luciferase reporter, 16 h; inhibition, % at 4 µM; 0.33% of 330,000 active; in the data active = inhibition above about 35%
Mdm2-MdmX inh = inhibitors of human Mdm2/MdmX interaction; SaOS-2 split-luciferase Mdm2/MdmX complementation, luminescence; inhibition, % at 8 µM; 3% of 330,000 active; AID 485346;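 active = inhibition of at least 50% at 8 µM in the primary screen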
Target sequence (O15151 whole entry, looked up): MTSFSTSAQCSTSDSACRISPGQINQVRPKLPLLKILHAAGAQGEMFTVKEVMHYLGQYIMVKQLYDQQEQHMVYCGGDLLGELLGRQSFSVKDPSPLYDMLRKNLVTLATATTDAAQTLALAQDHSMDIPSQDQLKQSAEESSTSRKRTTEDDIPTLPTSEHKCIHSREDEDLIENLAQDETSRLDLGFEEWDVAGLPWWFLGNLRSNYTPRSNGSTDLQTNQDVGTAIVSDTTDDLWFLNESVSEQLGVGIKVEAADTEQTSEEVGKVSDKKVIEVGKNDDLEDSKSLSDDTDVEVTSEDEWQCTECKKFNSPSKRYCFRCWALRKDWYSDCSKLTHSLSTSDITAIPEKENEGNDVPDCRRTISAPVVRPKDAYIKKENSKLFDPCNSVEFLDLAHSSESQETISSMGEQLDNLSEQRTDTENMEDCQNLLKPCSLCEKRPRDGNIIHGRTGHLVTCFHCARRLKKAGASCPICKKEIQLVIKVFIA
Target sequence (Q00987 whole entry, looked up): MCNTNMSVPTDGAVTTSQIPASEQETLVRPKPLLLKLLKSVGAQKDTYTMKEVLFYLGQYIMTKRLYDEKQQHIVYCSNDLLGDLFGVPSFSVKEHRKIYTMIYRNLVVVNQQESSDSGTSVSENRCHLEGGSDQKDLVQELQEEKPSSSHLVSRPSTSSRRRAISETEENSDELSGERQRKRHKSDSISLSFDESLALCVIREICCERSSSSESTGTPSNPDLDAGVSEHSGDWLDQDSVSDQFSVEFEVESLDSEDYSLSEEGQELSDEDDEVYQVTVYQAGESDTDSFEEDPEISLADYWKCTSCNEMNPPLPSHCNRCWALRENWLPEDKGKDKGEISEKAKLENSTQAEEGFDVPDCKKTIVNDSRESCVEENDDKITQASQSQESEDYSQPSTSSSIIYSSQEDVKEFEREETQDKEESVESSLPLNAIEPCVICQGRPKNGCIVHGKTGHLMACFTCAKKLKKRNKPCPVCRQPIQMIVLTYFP
697 NFkB conf = lowers PMA/ionomycin-induced NF-kB signal in 697 B cells; AID 449746; 697 B-cell NF-kB luciferase, 16 h; inhibition, % at 4 µM; 35% of 2,000 active; shares compounds with 697 NFkB inh; in the data active = inhibition mostly above about 28%, no sharp cut-off; inactive = mostly below about 22%
Mdm2-MdmX conf = confirmation of human Mdm2/MdmX interaction inhibitors | 55% of 10,000 active | Mdm2-MdmX binding, luminescent assay | shares compounds with Mdm2-MdmX inh | AID 489028 | inhibition, % at 8 µM; in the data active = inhibition above about 40%
Full FLuc ctr = counter-screen for Mdm2/MdmX inhibitors: full-length luciferase; shares compounds with Mdm2-MdmX inh; inhibition, % at 8 µM; SaOS-2 full-length luciferase counterscreen, luminescence; 77% of 6,200 active;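 active = mean inhibition at 8 µM reaching about 37%, which flags the compound as non-specific, limit read from the data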;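 also: p53-null SaOS-2 cells with luciferase driven by a doxycycline-inducible promoter; compound on cells about two nights before reading with doxycycline added after day one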
Active calls of the source: *. Shown are actives, neighbours in structure and some others; about 3.8% of the full set was active somewhere.

What do the screens show for `CSc1ccc(COC(=O)CCS(=O)(=O)c2ccc(C)cc2)cc1`?
Jurkat NFkB inh: 4.9; Gli-Sufu block: -14.9; Shn3 3UTR inh: -2.4; 697 NFkB inh: 9.8; Mdm2-MdmX inh: 17.9

How did COC(=O)CCN1CCc2cc(N=Nc3ccc([N+](=O)[O-])cc3)ccc21 do in these assays?
Jurkat NFkB inh: -90.1; Gli-Sufu block: 4.7; Shn3 3UTR inh: -44.8; 697 NFkB inh: -281.6; Mdm2-MdmX inh: 44.8; 697 NFkB conf: -94.7

How did Oc1ccc(C[C@@H]2CNCCN2CCC23CC4CC(CC(C4)C2)C3)cc1 do in these assays?
Jurkat NFkB inh: 11.6; Gli-Sufu block: 11.7; Shn3 3UTR inh: -8.3; 697 NFkB inh: 37.2*; Mdm2-MdmX inh: 73.0*; 697 NFkB conf: -2.7; Mdm2-MdmX conf: 23.6; Full FLuc ctr: 63.9*

What do the screens show for `C[C@H](CO)N1C[C@H](C)[C@@H](CN(C)C(=O)Nc2ccc3c(c2)OCO3)Oc2c(NC(=O)Nc3ccc(C(F)(F)F)cc3)cccc2C1=O`?
Jurkat NFkB inh: -3.3; Gli-Sufu block: 4.3; Shn3 3UTR inh: 28.4; 697 NFkB inh: 45.7*; Mdm2-MdmX inh: 79.8*; 697 NFkB conf: 16.1; Mdm2-MdmX conf: 69.1*; Full FLuc ctr: 68.2*

Results for Cc1ccc(C)c(-n2nnnc2Sc2nnnn2-c2ccccc2)c1 ?
Jurkat NFkB inh: 43.1; Gli-Sufu block: 8.0; Shn3 3UTR inh: 1.7; 697 NFkB inh: 35.0*; Mdm2-MdmX inh: 100.1*; 697 NFkB conf: 33.2*; Mdm2-MdmX conf: 78.8*; Full FLuc ctr: 52.2*

Results for CC(O)Cn1c(N2CCCC2)nc2c1c(=O)n(C)c(=O)n2C (centres undefined) ?
Jurkat NFkB inh: -8.2; Gli-Sufu block: 3.2; Shn3 3UTR inh: 7.2; 697 NFkB inh: -10.2; Mdm2-MdmX inh: -10.8

How did Cc1ccc(S(=O)(=O)N2CCN(c3ccc(N4CCOCC4)nn3)CC2)cc1[N+](=O)[O-] do in these assays?
Jurkat NFkB inh: 2.5; Gli-Sufu block: 4.6; Shn3 3UTR inh: 6.9; 697 NFkB inh: 7.7; Mdm2-MdmX inh: -16.8

How did Cc1cc2nc(-c3ccc(SCC(=O)N4CCc5ccccc54)nc3)[nH]c2cc1C do in these assays?
Jurkat NFkB inh: -126.3; Gli-Sufu block: -94.1; Shn3 3UTR inh: -44.7; 697 NFkB inh: -312.6; Mdm2-MdmX inh: 98.2*; 697 NFkB conf: -200.5; Mdm2-MdmX conf: 42.2*; Full FLuc ctr: 65.4*

Results for Cc1ccn2cc(CCNC(=O)COc3ccccc3)nc2c1 ?
Jurkat NFkB inh: -12.1; Gli-Sufu block: 1.9; Shn3 3UTR inh: 5.8; 697 NFkB inh: 35.0; Mdm2-MdmX inh: -2.7; 697 NFkB conf: -11.5

Results for CC(C)(C)c1ccc(-c2cc(-c3ccccc3O)[nH]n2)cc1 ?
Jurkat NFkB inh: -97.0; Gli-Sufu block: 31.6; Shn3 3UTR inh: -15.3; 697 NFkB inh: -368.4; Mdm2-MdmX inh: 58.0*; 697 NFkB conf: -220.3; Mdm2-MdmX conf: 64.9*; Full FLuc ctr: 138.6*

Results for CC(=O)Nc1ccc(Nc2nc(-c3sc(NC(C)=O)nc3C)cs2)cc1 ?
Jurkat NFkB inh: 22.2; Gli-Sufu block: -22.3; Shn3 3UTR inh: 8.7; 697 NFkB inh: 40.6*; Mdm2-MdmX inh: 58.3*; 697 NFkB conf: 25.7*; Mdm2-MdmX conf: 23.1

How did O=C(CN1C(=O)CCC1=O)Nc1nc(-c2nc3ccccc3s2)cs1 do in these assays?
Jurkat NFkB inh: -69.0; Gli-Sufu block: -43.3; Shn3 3UTR inh: -50.0; 697 NFkB inh: -12.4; Mdm2-MdmX inh: -94.3

What do the screens show for `N=c1ccn2c(n1)OC1C(O)C(CO)OC12` (centres undefined)?
Jurkat NFkB inh: 28.1; Gli-Sufu block: 34.4; Shn3 3UTR inh: 74.0; 697 NFkB inh: 54.3*; Mdm2-MdmX inh: 69.2*; 697 NFkB conf: 59.7*; Mdm2-MdmX conf: 72.1*; Full FLuc ctr: 45.7*

What do the screens show for `CCC1(c2ccccc2)NC(=O)N(CC(=O)Nc2ccc(S(=O)(=O)NC3=NCCCCC3)cc2)C1=O` (centres undefined)?
Jurkat NFkB inh: 7.6; Gli-Sufu block: -4.8; Shn3 3UTR inh: -33.6; 697 NFkB inh: -2.4; Mdm2-MdmX inh: 22.8

Results for COc1ccc(C(c2nnnn2C(C)C)N2CCN(C(=O)c3ccco3)CC2)cc1 (centres undefined) ?
Jurkat NFkB inh: -0.3; Gli-Sufu block: -20.2; Shn3 3UTR inh: 8.2; 697 NFkB inh: 20.5; Mdm2-MdmX inh: 10.6

Results for CCc1ccc(-c2nnn(CCC(=O)OC)n2)cc1 ?
Jurkat NFkB inh: 9.9; Gli-Sufu block: 30.1; Shn3 3UTR inh: 18.2; 697 NFkB inh: 52.1*; Mdm2-MdmX inh: 22.9; 697 NFkB conf: 64.0*

How did O=C(Nc1ncccc1O)c1ccc(NS(=O)(=O)c2ccc3[nH]c(=O)[nH]c3c2)cc1 do in these assays?
Jurkat NFkB inh: 6.8; Gli-Sufu block: 26.1; Shn3 3UTR inh: -18.3; 697 NFkB inh: -33.3; Mdm2-MdmX inh: 29.7

What do the screens show for `O=C(Cc1n[nH]c(=O)c2ccccc12)OCc1c(Cl)cccc1Cl`?
Jurkat NFkB inh: -30.7; Gli-Sufu block: -1.3; Shn3 3UTR inh: -17.6; 697 NFkB inh: inactive; Mdm2-MdmX inh: 57.1*; 697 NFkB conf: inactive; Mdm2-MdmX conf: 54.8*; Full FLuc ctr: 62.0*

How did Cc1cc(OCC(=O)Nc2ccc(CN3CCOCC3)cc2)c2c(C)c(C)c(=O)oc2c1 do in these assays?
Jurkat NFkB inh: 5.7; Gli-Sufu block: 48.7; Shn3 3UTR inh: 39.3; 697 NFkB inh: 38.4*; Mdm2-MdmX inh: 57.6*; 697 NFkB conf: 20.9; Mdm2-MdmX conf: 23.7

How did Cc1c(C(=O)Nc2cccc(F)c2)cnn1-c1ccccc1 do in these assays?
Jurkat NFkB inh: -141.4; Gli-Sufu block: -135.0; Shn3 3UTR inh: -44.8; 697 NFkB inh: -133.9; Mdm2-MdmX inh: -92.0

Results for COc1cc(-c2ccc(NC(=O)NC3CC3)c(OC)c2)ccc1NC(=O)NC1CC1 ?
Jurkat NFkB inh: -32.0; 697 NFkB inh: -299.1; Mdm2-MdmX inh: 91.2*; 697 NFkB conf: -5.4; Mdm2-MdmX conf: 57.5*; Full FLuc ctr: 73.3*

How did CCSC1=NCCN1C(=O)C(C)(C)Oc1ccc(Cl)cc1 do in these assays?
Jurkat NFkB inh: -13.0; Gli-Sufu block: -5.8; Shn3 3UTR inh: -4.6; 697 NFkB inh: -11.5; Mdm2-MdmX inh: 3.1

Results for O=C(Nc1ccccc1F)C1COc2ccccc2O1 (centres undefined) ?
Jurkat NFkB inh: -14.1; Gli-Sufu block: -6.8; Shn3 3UTR inh: -20.1; 697 NFkB inh: -18.9; Mdm2-MdmX inh: 4.0

How did O=C(Cc1cccc2ccccc12)Nc1ccc(-c2cc3ccccc3oc2=O)cc1 do in these assays?
Jurkat NFkB inh: 9.3; Gli-Sufu block: 4.9; Shn3 3UTR inh: 39.4; 697 NFkB inh: 71.9*; Mdm2-MdmX inh: 46.2; 697 NFkB conf: 50.3*
